# Records with an inconclusive call do not appear. Calls of active or inactive are those of the source. How the source made its calls: active means hit-call score of the fitted dose curve at least 0.9, where 1 is the maximum; inconclusive means response in the unintended direction; inactive means score below 0.9.
# What was measured:
# [1] = biological target: human Phosphodiesterase 4A1 (PDE4A1), PDE4A (gene 5141) (UniProt P27815); assay: NVS_ENZ_hPDE4A1: NovaScreen (NVS) Enzymatic Assay for human Phosphodiesterase 4A1 (PDE4A1) (AID 2283191)
# How it was run: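 Fluorescent substrate turnover by recombinant PDE4A1 read after 1 h by mobility-shift separation. Primary duplicate screen at 25 uM; hits retested in concentration series with a 50 uM maximum, relative to DMSO.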
# [2] = biological target: cAMP-dependent protein kinase catalytic subunit alpha (Homo sapiens) (UniProt P17612); assay: NVS_ENZ_hPKA: NovaScreen (NVS) Enzymatic Assay for human Protein Kinase A (PKA) (AID 2283192)
# How it was run: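 Cell-free kinase activity read by fluorescence after mobility-shift separation of substrate and product, 1 h post-dosing. Single-concentration duplicate screen (25 uM) preceded singleton concentration series (top 50 uM); loss of signal versus DMSO.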
# [3] = biological target: Tyrosine-protein phosphatase non-receptor type 13 (Homo sapiens) (UniProt Q12923); assay: NVS_ENZ_hPTPN13: NovaScreen (NVS) Enzymatic Assay for human Protein Tyrosine Phosphatase Non-receptor Type 13 (PTPN13) (AID 2283205)
# How it was run: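 Screened first at a single 25 uM in duplicate; compounds passing the threshold (e.g. 30% inhibition) were rerun in concentration series, top 50 uM. Recombinant enzyme, fluorescent substrate, mobility-shift separation, 0.5 h read. Data fitted as inhibition relative to DMSO.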
# [4] = biological target: human Protein Tyrosine Phosphatase Non-receptor Type 2 (PTPN2), PTPN2 (gene 5771) (UniProt P17706); assay: NVS_ENZ_hPTPN2: NovaScreen (NVS) Enzymatic Assay for human Protein Tyrosine Phosphatase Non-receptor Type 2 (PTPN2) (AID 2283207)
# How it was run: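 Activity measured as fluorescence after mobility-shift separation of substrate and product, 1 h after compound. Duplicate single-point 25 uM primary testing, concentration series for actives; inhibition scored as signal loss relative to DMSO baseline.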
# [5] = biological target: human p21 Activated Kinase 4 (PAK4), PAK4 (gene 10298) (UniProt O96013); assay: NVS_ENZ_hPAK4: NovaScreen (NVS) Enzymatic Assay for human p21 Activated Kinase 4 (PAK4) (AID 2283189)
# How it was run: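 Extracted PAK4 enzyme activity read by fluorescence with mobility-shift separation 1 h after chemical addition. Duplicate single-concentration screen at 25 uM, DMSO as negative control.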
# [6] = biological target: human Matrix Metalloproteinase-9 (MMP9), MMP9 (gene 4318) (UniProt P14780); assay: NVS_ENZ_hMMP9: NovaScreen (NVS) Enzymatic Assay for human Matrix Metalloproteinase-9 (MMP9) (AID 2283190);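 further: cell-free recombinant MMP9 protease activity read by fluorescent substrate signal; active means inhibition seen as loss of fluorescence signal versus DMSO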
# How it was run: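 Cell-free fluorescence-intensity enzyme activity assay using extracted protein, read 1 h after dosing. Loss of signal versus DMSO baseline indicates inhibition; primary screen in duplicate at 25 uM, actives followed up in concentration series.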
# [7] = biological target: human Phosphodiesterase 5 (PDE5), PDE5A (gene 8654) (UniProt O76074); assay: NVS_ENZ_hPDE5: NovaScreen (NVS) Enzymatic Assay for human Phosphodiesterase 5 (PDE5) (AID 2283194)
# How it was run: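 Screening began in duplicate at 25 uM, with actives taken into concentration-response. Enzyme activity of recombinant PDE5 toward its substrate was measured at 1 h by fluorescence mobility-shift detection, relative to DMSO controls.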
# [8] = biological target: human Phosphoinositide 3-kinase alpha (PI3Ka), PIK3CA (gene 5290) (UniProt P42336); assay: NVS_ENZ_hPI3Ka: NovaScreen (NVS) Enzymatic Assay for human Phosphoinositide 3-kinase alpha (PI3Ka) (AID 2283196)
# How it was run: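 Enzyme activity as fluorescence after mobility-shift separation of substrate and product, 1 h reaction, recombinant human PI3Kα; concentration-response to 50 uM max for chemicals passing a 25 uM duplicate screen.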
# [9] = biological target: PPP2CA (gene 5515) (UniProt P67775); assay: NVS_ENZ_hPPP2CA: NovaScreen (NVS) Enzymatic Assay for human Protein Phosphatase 2 Aatalytic subunit Alpha (PPP2CA) (AID 2283199)
# How it was run: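 Cell-free phosphatase activity: fluorescent substrate turnover by recombinant human enzyme, resolved by mobility shift at 1.33 h. Compounds passing the 25 uM duplicate primary screen were rerun in singleton series with a 50 uM top concentration.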
# [10] = biological target: human Phosphatase and Tensin Homolog (PTEN), PTEN (gene 5728) (UniProt P60484); assay: NVS_ENZ_hPTEN: NovaScreen (NVS) Enzymatic Assay for human Phosphatase and Tensin Homolog (PTEN) (AID 2283203)
# How it was run: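 Loss of fluorescent product signal after mobility-shift separation reports PTEN activity, recombinant human enzyme, 1 h after compound addition. Single 25 uM duplicate screen, then concentration-response on actives; DMSO baseline.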
# [11] = biological target: Tyrosine-protein phosphatase non-receptor type 14 (Homo sapiens) (UniProt Q15678); assay: NVS_ENZ_hPTPN14: NovaScreen (NVS) Enzymatic Assay for human Protein Tyrosine Phosphatase Non-receptor Type 14 (PTPN14) (AID 2283206)
# How it was run: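 Fluorescent substrate turnover by recombinant human PTPN14 was measured 0.5 h after compound addition, with substrate and product separated by mobility shift. Single-point screening at 25 uM, then concentration-response up to 50 uM for chemicals meeting threshold (e.g., 30% inhibition).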
# [12] = biological target: Serine/threonine-protein phosphatase PP1-alpha catalytic subunit (Homo sapiens) (UniProt P62136); assay: NVS_ENZ_hPPP1CA: NovaScreen (NVS) Enzymatic Assay for human Protein Phosphatase 1 Aatalytic subunit Alpha (PPP1CA) (AID 2283200)
# How it was run: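 Chemicals were first screened in duplicate at 25 uM, and those passing threshold (e.g. 30% inhibition) were run as concentration series to 50 uM. Cell-free recombinant protein, 1.33 h read, fluorescent substrate/product mobility-shift detection, normalised to DMSO.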
# [13] = biological target: human Protein Tyrosine Phosphatase Non-receptor Type 1 (PTPN1), PTPN1 (gene 5770) (UniProt P18031); assay: NVS_ENZ_hPTPN1: NovaScreen (NVS) Enzymatic Assay for human Protein Tyrosine Phosphatase Non-receptor Type 1 (PTPN1) (AID 2283201)
# How it was run: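 Chemicals were first tested in duplicate at 25 uM, and those passing threshold went on to singleton concentration series topping at 50 uM. Recombinant enzyme, specific substrate, product separated by mobility shift, fluorescence read at 1.33 h; activity loss relative to DMSO.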
# [14] = biological target: Tyrosine-protein phosphatase non-receptor type 11 (Homo sapiens) (UniProt Q06124); assay: NVS_ENZ_hPTPN11: NovaScreen (NVS) Enzymatic Assay for human Protein Tyrosine Phosphatase Non-receptor Type 11 (PTPN11) (AID 2283202)
# How it was run: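 Compounds first tested in duplicate at 25 uM; those reaching ~30% inhibition rerun in singleton concentration-response, top 50 uM. Phosphatase activity measured after 0.5 h by fluorescence with mobility-shift separation, relative to DMSO.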
# [15] = biological target: human Protein Tyrosine Phosphatase Non-receptor Type 6 (PTPN6), PTPN6 (gene 5777) (UniProt P29350); assay: NVS_ENZ_hPTPN6: NovaScreen (NVS) Enzymatic Assay for human Protein Tyrosine Phosphatase Non-receptor Type 6 (PTPN6) (AID 2283210)
# How it was run: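 Recombinant human PTPN6 from SF9 cells, enzyme activity followed by fluorescence after mobility-shift separation of substrate and product at 1.33 h. Chemicals first tested at a single 25 uM in duplicate, then confirmed across concentration series; loss of signal relative to DMSO.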
# [16] = biological target: human Protein Tyrosine Phosphatase Receptor Type B (PTPRB), PTPRB (gene 5787) (UniProt P23467); assay: NVS_ENZ_hPTPRB: NovaScreen (NVS) Enzymatic Assay for human Protein Tyrosine Phosphatase Receptor Type B (PTPRB) (AID 2283211)
# How it was run: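 Recombinant human PTPRB with a fluorescent substrate, product separated by electrophoretic mobility shift; read 1 h after dosing. Primary screen in duplicate at 25 uM; actives then retested in concentration series; loss of signal versus DMSO.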
# Chain of human Protein Tyrosine Phosphatase Non-receptor Type 2 (PTPN2), PTPN2 (gene 5771) (P17706 whole entry, looked up): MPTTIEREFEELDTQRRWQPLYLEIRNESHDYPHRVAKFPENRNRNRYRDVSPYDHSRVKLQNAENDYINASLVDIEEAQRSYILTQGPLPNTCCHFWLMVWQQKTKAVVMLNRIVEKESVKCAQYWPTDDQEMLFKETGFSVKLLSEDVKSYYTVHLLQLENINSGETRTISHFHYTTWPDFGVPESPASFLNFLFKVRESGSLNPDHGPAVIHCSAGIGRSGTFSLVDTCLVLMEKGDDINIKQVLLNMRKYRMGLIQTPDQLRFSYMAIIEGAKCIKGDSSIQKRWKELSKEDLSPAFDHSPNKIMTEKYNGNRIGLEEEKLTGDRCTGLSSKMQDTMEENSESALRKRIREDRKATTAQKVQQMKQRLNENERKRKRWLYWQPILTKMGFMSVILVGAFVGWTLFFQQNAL
# Chain of human Phosphodiesterase 4A1 (PDE4A1), PDE4A (gene 5141) (P27815 whole entry, looked up): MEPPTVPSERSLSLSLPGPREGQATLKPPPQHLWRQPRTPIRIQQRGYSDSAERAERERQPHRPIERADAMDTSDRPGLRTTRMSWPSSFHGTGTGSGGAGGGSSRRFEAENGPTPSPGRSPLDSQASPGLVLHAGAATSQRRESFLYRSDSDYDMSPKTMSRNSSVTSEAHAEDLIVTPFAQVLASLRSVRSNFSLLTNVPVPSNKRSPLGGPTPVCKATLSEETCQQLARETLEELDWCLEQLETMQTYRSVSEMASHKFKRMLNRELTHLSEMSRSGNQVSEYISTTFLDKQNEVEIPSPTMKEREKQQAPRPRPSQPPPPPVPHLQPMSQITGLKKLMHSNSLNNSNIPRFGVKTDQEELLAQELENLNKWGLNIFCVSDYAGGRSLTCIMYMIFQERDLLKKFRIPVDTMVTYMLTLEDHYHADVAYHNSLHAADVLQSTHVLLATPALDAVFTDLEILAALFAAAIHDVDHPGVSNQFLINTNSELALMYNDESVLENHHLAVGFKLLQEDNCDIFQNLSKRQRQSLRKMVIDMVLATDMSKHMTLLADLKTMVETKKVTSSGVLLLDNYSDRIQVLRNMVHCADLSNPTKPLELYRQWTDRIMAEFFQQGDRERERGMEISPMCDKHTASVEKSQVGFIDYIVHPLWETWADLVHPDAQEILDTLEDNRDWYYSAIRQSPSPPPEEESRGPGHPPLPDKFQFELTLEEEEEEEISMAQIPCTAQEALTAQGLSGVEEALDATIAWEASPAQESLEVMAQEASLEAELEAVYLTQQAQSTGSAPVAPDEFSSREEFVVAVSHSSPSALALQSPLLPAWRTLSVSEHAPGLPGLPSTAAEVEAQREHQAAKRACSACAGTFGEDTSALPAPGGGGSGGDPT
# Chain of Serine/threonine-protein phosphatase PP1-alpha catalytic subunit (Homo sapiens) (P62136 whole entry, looked up): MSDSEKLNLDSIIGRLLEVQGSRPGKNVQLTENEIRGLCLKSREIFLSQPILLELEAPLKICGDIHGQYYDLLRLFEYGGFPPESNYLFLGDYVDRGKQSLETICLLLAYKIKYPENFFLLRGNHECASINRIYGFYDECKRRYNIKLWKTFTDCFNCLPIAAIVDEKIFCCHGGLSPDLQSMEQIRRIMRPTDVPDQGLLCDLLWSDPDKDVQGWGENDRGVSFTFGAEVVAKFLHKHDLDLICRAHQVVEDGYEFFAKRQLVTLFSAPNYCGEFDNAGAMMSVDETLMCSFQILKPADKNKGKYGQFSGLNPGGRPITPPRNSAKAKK
# Chain of human Phosphoinositide 3-kinase alpha (PI3Ka), PIK3CA (gene 5290) (P42336 whole entry, looked up): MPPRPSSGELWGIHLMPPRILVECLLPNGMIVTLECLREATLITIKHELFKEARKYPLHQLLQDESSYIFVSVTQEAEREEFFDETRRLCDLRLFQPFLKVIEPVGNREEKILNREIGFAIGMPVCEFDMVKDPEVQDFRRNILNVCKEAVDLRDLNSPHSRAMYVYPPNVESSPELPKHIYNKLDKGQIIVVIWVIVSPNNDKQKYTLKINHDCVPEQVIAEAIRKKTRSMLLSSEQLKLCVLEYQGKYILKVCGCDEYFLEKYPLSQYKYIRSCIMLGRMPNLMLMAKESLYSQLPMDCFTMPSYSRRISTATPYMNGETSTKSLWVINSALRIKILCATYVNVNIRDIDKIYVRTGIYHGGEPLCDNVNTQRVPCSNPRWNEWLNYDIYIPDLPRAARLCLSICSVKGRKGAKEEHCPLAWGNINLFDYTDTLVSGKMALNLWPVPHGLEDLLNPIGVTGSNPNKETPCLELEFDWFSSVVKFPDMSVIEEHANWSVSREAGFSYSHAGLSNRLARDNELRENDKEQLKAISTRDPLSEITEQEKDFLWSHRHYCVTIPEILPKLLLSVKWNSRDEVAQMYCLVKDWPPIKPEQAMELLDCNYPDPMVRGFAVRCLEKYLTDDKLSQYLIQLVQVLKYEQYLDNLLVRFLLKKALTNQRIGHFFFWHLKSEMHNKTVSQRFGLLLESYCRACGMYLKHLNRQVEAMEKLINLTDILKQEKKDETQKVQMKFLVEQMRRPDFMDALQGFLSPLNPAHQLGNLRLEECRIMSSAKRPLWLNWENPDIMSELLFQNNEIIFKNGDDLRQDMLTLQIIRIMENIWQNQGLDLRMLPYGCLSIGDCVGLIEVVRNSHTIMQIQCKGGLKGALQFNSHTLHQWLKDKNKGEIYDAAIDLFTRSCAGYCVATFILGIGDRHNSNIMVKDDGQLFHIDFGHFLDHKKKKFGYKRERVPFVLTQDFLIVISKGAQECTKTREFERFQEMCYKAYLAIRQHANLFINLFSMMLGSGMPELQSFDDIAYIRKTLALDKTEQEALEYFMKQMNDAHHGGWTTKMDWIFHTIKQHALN
# Chain of human Matrix Metalloproteinase-9 (MMP9), MMP9 (gene 4318) (P14780 whole entry, looked up): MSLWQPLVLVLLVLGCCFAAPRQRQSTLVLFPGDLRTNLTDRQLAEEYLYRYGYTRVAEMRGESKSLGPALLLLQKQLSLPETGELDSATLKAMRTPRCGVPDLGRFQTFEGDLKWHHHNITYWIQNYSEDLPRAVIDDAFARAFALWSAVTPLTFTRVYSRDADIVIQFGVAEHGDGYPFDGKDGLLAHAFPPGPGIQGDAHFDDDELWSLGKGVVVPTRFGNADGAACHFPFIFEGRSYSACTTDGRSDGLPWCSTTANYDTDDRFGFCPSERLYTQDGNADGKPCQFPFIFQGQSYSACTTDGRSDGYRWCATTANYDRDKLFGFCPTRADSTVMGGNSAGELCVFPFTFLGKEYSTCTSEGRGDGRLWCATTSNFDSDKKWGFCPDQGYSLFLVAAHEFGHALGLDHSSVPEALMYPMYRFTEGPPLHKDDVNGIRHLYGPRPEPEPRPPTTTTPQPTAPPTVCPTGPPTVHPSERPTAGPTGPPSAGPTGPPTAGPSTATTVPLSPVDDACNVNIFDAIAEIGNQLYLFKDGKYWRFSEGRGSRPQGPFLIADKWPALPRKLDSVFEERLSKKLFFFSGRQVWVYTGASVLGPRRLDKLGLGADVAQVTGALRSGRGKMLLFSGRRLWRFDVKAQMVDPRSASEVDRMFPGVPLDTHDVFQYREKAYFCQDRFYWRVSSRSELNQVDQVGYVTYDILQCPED
# Chain of PPP2CA (gene 5515) (P67775 whole entry, looked up): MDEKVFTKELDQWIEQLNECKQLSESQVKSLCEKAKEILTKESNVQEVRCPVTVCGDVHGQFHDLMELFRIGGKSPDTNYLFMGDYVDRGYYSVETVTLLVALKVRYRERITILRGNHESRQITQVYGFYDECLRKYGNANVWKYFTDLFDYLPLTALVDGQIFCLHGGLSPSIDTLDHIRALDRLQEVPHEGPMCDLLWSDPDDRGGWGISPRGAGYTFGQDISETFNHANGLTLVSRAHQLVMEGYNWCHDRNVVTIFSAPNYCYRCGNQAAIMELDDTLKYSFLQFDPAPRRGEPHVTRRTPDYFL
# Chain of human p21 Activated Kinase 4 (PAK4), PAK4 (gene 10298) (O96013 whole entry, looked up): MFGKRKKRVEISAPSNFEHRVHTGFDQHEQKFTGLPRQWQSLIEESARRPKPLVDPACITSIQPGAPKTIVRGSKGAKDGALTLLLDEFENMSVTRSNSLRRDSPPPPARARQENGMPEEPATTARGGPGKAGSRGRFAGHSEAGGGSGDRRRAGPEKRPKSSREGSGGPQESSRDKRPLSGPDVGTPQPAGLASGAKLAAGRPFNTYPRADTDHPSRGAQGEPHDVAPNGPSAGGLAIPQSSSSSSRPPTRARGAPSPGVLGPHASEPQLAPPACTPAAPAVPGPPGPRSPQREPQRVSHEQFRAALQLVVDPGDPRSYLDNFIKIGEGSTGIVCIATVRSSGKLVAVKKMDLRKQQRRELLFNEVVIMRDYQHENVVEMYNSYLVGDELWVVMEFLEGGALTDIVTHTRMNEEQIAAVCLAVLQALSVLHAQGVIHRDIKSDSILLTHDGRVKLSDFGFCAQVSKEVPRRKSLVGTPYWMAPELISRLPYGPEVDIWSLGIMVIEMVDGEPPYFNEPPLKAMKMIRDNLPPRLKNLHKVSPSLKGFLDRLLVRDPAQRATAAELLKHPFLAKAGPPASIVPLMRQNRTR
# Chain of human Protein Tyrosine Phosphatase Non-receptor Type 1 (PTPN1), PTPN1 (gene 5770) (P18031 whole entry, looked up): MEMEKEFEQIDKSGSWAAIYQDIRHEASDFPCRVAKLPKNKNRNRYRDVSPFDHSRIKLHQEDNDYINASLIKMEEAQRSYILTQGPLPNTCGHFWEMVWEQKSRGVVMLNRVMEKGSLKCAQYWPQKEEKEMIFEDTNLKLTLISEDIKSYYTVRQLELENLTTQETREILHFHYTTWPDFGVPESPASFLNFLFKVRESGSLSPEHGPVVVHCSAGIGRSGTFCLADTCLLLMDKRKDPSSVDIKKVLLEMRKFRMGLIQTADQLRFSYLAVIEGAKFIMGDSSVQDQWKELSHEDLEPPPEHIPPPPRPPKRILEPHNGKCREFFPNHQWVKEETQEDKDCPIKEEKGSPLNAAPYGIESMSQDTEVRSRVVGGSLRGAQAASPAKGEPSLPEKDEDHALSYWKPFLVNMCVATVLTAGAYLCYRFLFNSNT
compound,measurement,setting,value
Cc1cc(C2CC2)nc(Nc2ccccc2)n1,outcome,[1],inactive
Nc1c(Cl)cc([N+](=O)[O-])cc1Cl,outcome,[2],inactive
same,AC50,[3],25 µM (active)
same,outcome,[4],inactive
CC[C@H](C)[C@H]1O[C@]2(C=C[C@@H]1C)C[C@@H]1C[C@@H](C/C=C(\C)[C@@H](O[C@H]3C[C@H](OC)[C@@H](O[C@H]4C[C@H](OC)[C@@H](NC)[C@H](C)O4)[C@H](C)O3)[C@@H](C)/C=C/C=C3\CO[C@@H]4[C@H](O)C(C)=C[C@@H](C(=O)O1)[C@]34O)O2,outcome,[5],inactive
same,outcome,[6],inactive
same,AC50,[1],25 µM (active)
same,AC50,[7],39.3 µM (active)
same,AC50,[8],7.94 µM (active)
same,AC50,[9],16.8 µM (active)
same,AC50,[10],4.5 nM (active)
C[Si](Cn1cncn1)(c1ccc(F)cc1)c1ccc(F)cc1,AC50,[1],7.33 µM (active)
same,outcome,[7],inactive
O=C(O)c1cc(Oc2ccc(C(F)(F)F)cc2Cl)ccc1[N+](=O)[O-],outcome,[6],inactive
same,outcome,[1],inactive
same,outcome,[11],inactive
COc1ccc(C(=CC(=O)N2CCOCC2)c2ccc(Cl)cc2)cc1OC,AC50,[1],0.0383 µM (active)
CCOP(=S)(OCC)Oc1ccc([N+](=O)[O-])cc1,outcome,[1],inactive
CC(C)=CC1C(C(=O)OCN2C(=O)C3=C(CCCC3)C2=O)C1(C)C (centres undefined),outcome,[8],inactive
COP(=O)(OC)SCn1c(=O)oc2cc(Cl)cnc21,outcome,[6],inactive
O=[N+]([O-])c1cc(C(F)(F)F)c(Cl)c([N+](=O)[O-])c1Nc1ncc(C(F)(F)F)cc1Cl,outcome,[8],inactive
same,outcome,[12],inactive
CCOP(=S)(OCC)Oc1cc(C)nc(C(C)C)n1,outcome,[1],inactive
same,outcome,[12],inactive
same,outcome,[4],inactive
CCCOCC(=Nc1ccc(Cl)cc1C(F)(F)F)n1ccnc1,outcome,[6],inactive
same,outcome,[1],inactive
S=C1NCCN1,outcome,[6],inactive
same,outcome,[2],inactive
same,outcome,[13],inactive
same,outcome,[14],inactive
same,outcome,[4],inactive
same,outcome,[15],inactive
same,outcome,[16],inactive
CCC(=O)Nc1ccc(Cl)c(Cl)c1,AC50,[1],25 µM (active)
same,outcome,[9],inactive
CCOC(=O)CC(SP(=O)(OC)OC)C(=O)OCC (centres undefined),outcome,[6],inactive
same,outcome,[12],inactive
CNC(=O)ON=C(C)SC,outcome,[8],inactive
